Holding throughout (assay): DAPPL (digital affinity profiling via proximity ligation, sequencing); 10 mM Tris-HCl pH 7.5, 50 mM NaCl, 1 mM DTT, 4% glycerol, room temperature, 30 min; GST-TFs on glutathione beads, 16-mer random dsDNA library, 0.1% formaldehyde crosslink after washing; high values mean tight binding
Common to all, as to conditions: protein: recombinant; tags: N-terminal GST; dsDNA, one strand shown

One experiment has as its target T1, FEV (Homo sapiens, UniProt Q99581 1-238).
T1 sequence: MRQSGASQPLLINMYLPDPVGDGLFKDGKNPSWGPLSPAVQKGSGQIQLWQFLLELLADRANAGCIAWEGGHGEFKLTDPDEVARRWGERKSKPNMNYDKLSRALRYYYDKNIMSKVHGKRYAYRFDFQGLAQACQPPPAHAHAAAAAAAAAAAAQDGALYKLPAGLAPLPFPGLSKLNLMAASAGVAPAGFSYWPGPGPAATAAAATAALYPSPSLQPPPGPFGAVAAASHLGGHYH
The essentials:
(§1)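 In yeast, human transcription factors were expressed with a GST fusion, then pulled down on glutathione beads and given DNA barcodes. Pooled with a tag-only sample, they were exposed to 200 nmole of a 16-mer random double-stranded DNA library (Tris/NaCl/DTT/glycerol buffer, room temperature, 30 min), washed, crosslinked with 0.1% formaldehyde, proximity-ligated using BsaI/T4 ligase for 1 h at 37 °C, PCR-amplified and read on an Illumina NextSeq500. Each hexamer's frequency of reads for a factor, divided by the matching frequency for the tag-only sample, gives the binding signal.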

For a further experiment, the target named is ETV5 (Homo sapiens, UniProt P41161 1-510). In short, it runs like this:
as §1

For the next experiment, the target named is T2, SPIC (Homo sapiens, UniProt Q8N5J4 1-248).
T2 sequence: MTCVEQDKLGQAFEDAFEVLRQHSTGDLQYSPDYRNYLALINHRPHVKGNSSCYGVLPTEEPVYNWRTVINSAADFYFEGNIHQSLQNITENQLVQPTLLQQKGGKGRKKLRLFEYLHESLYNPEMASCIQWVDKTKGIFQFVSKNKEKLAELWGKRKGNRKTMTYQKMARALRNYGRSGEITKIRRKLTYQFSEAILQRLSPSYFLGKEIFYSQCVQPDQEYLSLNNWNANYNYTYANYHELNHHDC
The essentials:
as §1

A further experiment has as its target ELF4 (Homo sapiens, UniProt Q99607 1-663). The essentials: as §1
A further experiment has as its target T3, ELK4 (Homo sapiens, UniProt P28324-2 1-405).
T3 sequence: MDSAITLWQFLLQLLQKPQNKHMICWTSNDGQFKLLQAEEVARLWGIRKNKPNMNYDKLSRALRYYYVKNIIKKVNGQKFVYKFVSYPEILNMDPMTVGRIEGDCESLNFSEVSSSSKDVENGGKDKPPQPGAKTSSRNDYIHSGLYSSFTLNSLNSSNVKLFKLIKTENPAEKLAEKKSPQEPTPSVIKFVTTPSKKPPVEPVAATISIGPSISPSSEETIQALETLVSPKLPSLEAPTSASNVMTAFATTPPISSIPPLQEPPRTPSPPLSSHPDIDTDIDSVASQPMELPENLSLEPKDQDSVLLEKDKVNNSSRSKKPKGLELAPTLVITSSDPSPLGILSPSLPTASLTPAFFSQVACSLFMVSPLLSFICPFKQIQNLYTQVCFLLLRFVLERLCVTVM
In short, it runs like this:
as §1

For the next experiment, the target named is T4, ETV2 (Homo sapiens, UniProt O00321 1-342).
T4 sequence: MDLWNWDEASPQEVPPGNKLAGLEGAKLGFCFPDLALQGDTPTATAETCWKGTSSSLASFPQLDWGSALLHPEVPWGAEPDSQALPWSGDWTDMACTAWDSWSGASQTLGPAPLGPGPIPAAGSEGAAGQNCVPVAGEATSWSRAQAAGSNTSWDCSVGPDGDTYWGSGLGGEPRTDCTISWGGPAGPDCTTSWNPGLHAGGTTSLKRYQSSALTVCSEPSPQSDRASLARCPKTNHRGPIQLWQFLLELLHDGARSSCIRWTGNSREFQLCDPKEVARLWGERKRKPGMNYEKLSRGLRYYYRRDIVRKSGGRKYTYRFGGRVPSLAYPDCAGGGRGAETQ
The essentials: as §1

For another experiment, the target named is T5, ELF3 (Homo sapiens, UniProt P78545 1-371).
T5 sequence: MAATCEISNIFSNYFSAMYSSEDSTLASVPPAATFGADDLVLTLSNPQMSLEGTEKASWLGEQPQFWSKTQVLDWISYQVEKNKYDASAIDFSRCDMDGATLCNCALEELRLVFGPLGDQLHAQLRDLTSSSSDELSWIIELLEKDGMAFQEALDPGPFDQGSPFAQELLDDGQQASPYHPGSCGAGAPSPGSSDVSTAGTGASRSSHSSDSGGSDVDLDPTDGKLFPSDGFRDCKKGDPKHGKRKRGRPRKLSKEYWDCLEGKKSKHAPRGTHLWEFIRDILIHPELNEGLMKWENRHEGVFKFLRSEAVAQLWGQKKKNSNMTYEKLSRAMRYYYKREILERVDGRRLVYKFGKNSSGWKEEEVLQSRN
The essentials: as §1

In a further experiment the target is ETV1 (Homo sapiens, UniProt P50549 1-477). The essentials:
as §1

8 sequences from PMC7862700, “An all-to-all approach to the identification of sequence-specific readers for epigenetic DNA modifications on cytosine” can be followed below.

Chain of ELF4 (Q99607 whole entry): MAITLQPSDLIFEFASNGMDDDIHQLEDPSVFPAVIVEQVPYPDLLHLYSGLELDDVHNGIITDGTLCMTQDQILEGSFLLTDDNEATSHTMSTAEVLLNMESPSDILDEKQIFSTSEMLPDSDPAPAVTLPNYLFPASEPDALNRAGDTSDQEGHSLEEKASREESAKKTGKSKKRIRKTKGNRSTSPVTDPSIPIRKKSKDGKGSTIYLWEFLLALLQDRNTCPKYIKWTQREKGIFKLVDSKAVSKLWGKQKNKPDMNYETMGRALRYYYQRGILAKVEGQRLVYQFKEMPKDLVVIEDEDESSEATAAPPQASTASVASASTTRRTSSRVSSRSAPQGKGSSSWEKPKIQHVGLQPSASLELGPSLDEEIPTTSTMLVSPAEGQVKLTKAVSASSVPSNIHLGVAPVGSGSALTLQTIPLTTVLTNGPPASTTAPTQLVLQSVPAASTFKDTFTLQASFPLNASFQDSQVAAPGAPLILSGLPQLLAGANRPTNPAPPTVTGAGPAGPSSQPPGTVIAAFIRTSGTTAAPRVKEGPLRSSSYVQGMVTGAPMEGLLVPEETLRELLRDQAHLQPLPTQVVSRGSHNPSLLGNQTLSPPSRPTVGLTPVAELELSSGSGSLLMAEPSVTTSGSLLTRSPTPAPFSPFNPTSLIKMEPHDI
Chain of ETV1 (P50549 whole entry): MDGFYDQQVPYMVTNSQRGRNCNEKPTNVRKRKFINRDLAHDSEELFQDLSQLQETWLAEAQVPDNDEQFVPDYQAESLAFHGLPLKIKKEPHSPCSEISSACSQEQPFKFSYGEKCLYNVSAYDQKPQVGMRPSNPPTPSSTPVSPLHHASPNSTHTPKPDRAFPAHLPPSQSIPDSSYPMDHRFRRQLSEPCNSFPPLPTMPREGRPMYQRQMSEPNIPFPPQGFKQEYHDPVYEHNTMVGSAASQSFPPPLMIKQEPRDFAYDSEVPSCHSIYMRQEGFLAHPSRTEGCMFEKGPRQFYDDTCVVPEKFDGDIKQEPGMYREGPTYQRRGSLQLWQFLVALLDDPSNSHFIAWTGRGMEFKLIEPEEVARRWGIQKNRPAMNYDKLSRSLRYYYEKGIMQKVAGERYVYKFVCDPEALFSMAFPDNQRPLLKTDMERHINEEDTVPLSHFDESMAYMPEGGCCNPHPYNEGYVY
Chain of ETV5 (P41161 whole entry): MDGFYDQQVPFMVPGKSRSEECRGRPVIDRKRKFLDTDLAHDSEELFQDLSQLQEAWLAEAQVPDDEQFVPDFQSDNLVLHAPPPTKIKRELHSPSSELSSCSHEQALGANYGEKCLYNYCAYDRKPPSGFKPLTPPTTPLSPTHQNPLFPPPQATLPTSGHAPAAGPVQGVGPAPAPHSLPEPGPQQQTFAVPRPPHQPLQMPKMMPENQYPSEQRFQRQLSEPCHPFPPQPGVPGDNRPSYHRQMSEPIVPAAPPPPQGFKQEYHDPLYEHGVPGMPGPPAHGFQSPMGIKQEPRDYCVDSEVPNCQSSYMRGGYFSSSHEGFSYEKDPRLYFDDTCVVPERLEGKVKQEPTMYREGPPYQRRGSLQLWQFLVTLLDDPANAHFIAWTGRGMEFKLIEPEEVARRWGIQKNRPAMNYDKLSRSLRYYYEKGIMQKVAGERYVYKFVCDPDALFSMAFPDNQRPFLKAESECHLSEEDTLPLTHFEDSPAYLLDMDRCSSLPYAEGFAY

For the sequence GATGCG, the binding signal with FEV is 1.15 fold enrichment (6-mer frequency, TF over GST control); in the experiment with ETV5, 1.14 fold enrichment (6-mer frequency, TF over GST control); with SPIC it was 1.24 fold enrichment (6-mer frequency, TF over GST control); with ELF4, 1.14 fold enrichment (6-mer frequency, TF over GST control); in the experiment with ELK4, 1.32 fold enrichment (6-mer frequency, TF over GST control); in the experiment with ETV2, 1.16 fold enrichment (6-mer frequency, TF over GST control). The binding signal with ELF3 was 1.11 fold enrichment (6-mer frequency, TF over GST control); with ETV1, 1.06 fold enrichment (6-mer frequency, TF over GST control).

Regarding CTGCAC, the binding signal is 1.22 fold enrichment (6-mer frequency, TF over GST control) with FEV; 1.17 fold enrichment (6-mer frequency, TF over GST control) in the experiment with ETV5; 1.32 fold enrichment (6-mer frequency, TF over GST control) in the experiment with SPIC; 1.2 fold enrichment (6-mer frequency, TF over GST control) with ELF4; 1.29 fold enrichment (6-mer frequency, TF over GST control) in the experiment with ELK4; 1.24 fold enrichment (6-mer frequency, TF over GST control) in the experiment with ETV2. In addition, the binding signal with ELF3 was 1.31 fold enrichment (6-mer frequency, TF over GST control); with ETV1 it was 1.13 fold enrichment (6-mer frequency, TF over GST control).

For the sequence TGACAC, the binding signal is 1.11 fold enrichment (6-mer frequency, TF over GST control) with FEV; 1.11 fold enrichment (6-mer frequency, TF over GST control) with ETV5; 1.07 fold enrichment (6-mer frequency, TF over GST control) with SPIC; 1.1 fold enrichment (6-mer frequency, TF over GST control) with ELF4; 1.18 fold enrichment (6-mer frequency, TF over GST control) with ELK4; 1.15 fold enrichment (6-mer frequency, TF over GST control) with ETV2. Moreover, the binding signal was 1.14 fold enrichment (6-mer frequency, TF over GST control) with ELF3 and 1.1 fold enrichment (6-mer frequency, TF over GST control) with ETV1.

As to GCCCCC, the binding signal with FEV is 1.13 fold enrichment (6-mer frequency, TF over GST control); with ETV5 it was 1.06 fold enrichment (6-mer frequency, TF over GST control); with SPIC, 1.26 fold enrichment (6-mer frequency, TF over GST control); in the experiment with ELF4 it was 1.11 fold enrichment (6-mer frequency, TF over GST control); with ELK4, 1.18 fold enrichment (6-mer frequency, TF over GST control); with ETV2, 1.23 fold enrichment (6-mer frequency, TF over GST control). The binding signal with ELF3 is 1.2 fold enrichment (6-mer frequency, TF over GST control); with ETV1 it was 1.1 fold enrichment (6-mer frequency, TF over GST control).

ACGACA: the binding signal with FEV is 1.14 fold enrichment (6-mer frequency, TF over GST control); with ETV5, 1.11 fold enrichment (6-mer frequency, TF over GST control); in the experiment with SPIC, 1.18 fold enrichment (6-mer frequency, TF over GST control); with ELF4, 1.22 fold enrichment (6-mer frequency, TF over GST control); with ELK4, 1.16 fold enrichment (6-mer frequency, TF over GST control); with ETV2 it was 1.1 fold enrichment (6-mer frequency, TF over GST control). The binding signal with ELF3 was 1.22 fold enrichment (6-mer frequency, TF over GST control); with ETV1, 1.18 fold enrichment (6-mer frequency, TF over GST control).

For the sequence CGGTTC, the binding signal with FEV was 1.42 fold enrichment (6-mer frequency, TF over GST control); with ETV5, 1.31 fold enrichment (6-mer frequency, TF over GST control); with SPIC, 1.2 fold enrichment (6-mer frequency, TF over GST control); with ELF4, 1.19 fold enrichment (6-mer frequency, TF over GST control); in the experiment with ELK4, 1.29 fold enrichment (6-mer frequency, TF over GST control); in the experiment with ETV2, 1.39 fold enrichment (6-mer frequency, TF over GST control). The binding signal was 1.33 fold enrichment (6-mer frequency, TF over GST control) in the experiment with ELF3 and 1.39 fold enrichment (6-mer frequency, TF over GST control) with ETV1.

With ACCCCC, the binding signal in the experiment with FEV was 1.19 fold enrichment (6-mer frequency, TF over GST control); with ETV5, 1.18 fold enrichment (6-mer frequency, TF over GST control); with SPIC, 1.12 fold enrichment (6-mer frequency, TF over GST control); with ELF4 it was 1.2 fold enrichment (6-mer frequency, TF over GST control); with ELK4, 1.28 fold enrichment (6-mer frequency, TF over GST control); with ETV2 it was 1.05 fold enrichment (6-mer frequency, TF over GST control). Besides, the binding signal was 1.29 fold enrichment (6-mer frequency, TF over GST control) in the experiment with ELF3 and 1 fold enrichment (6-mer frequency, TF over GST control) in the experiment with ETV1.

Turning to ACAACC, the binding signal was 1.34 fold enrichment (6-mer frequency, TF over GST control) with FEV; 1.27 fold enrichment (6-mer frequency, TF over GST control) in the experiment with ETV5; 1.19 fold enrichment (6-mer frequency, TF over GST control) with SPIC; 1.19 fold enrichment (6-mer frequency, TF over GST control) with ELF4; 1.19 fold enrichment (6-mer frequency, TF over GST control) with ELK4; 1.26 fold enrichment (6-mer frequency, TF over GST control) in the experiment with ETV2. For the same sequence, the binding signal is 1.26 fold enrichment (6-mer frequency, TF over GST control) with ELF3 and 1.23 fold enrichment (6-mer frequency, TF over GST control) with ETV1.
